The whole screen tested about 5,500 compounds, of which about 2,000 (36%) were called active. Another 18% or so got no clear call; they are omitted. No stated cut-off is given here; in the data, active means normalized growth mostly below about 0.91 (no sharp cut-off); inconclusive means no clear call, values can overlap the other calls; inactive means mostly above about 0.92. The list shows a part of the results.
Experiment: chemical genetic growth profiling, strain panel (AID 1159580);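 further: tested at 20 µM; growth read once vehicle control cultures reached saturation at 30 °C; 1 = growth at the plate median or of vehicle wells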
Settings: growth OD

Measured: normalized growth

CCCCC(CC)CN=C(N)NC(N)=NCCCCCCN=C(N)NC(N)=NCC(CC)CCCC (centres undefined)
active: S. cerevisiae deletion strains, locus YKL009W, strain mrt4, stronger effect = lower value 0.0745 | S. cerevisiae deletion strains, locus YKL068W, stronger effect = lower value 0.0576 | S. cerevisiae deletion strains, locus YKL085W, strain MDH1 (second series), stronger effect = lower value 0.0564 | S. cerevisiae deletion strains, locus YKL085W, strain MDH1, stronger effect = lower value 0.0564 | S. cerevisiae deletion strains, locus YKL160W, strain elf1, stronger effect = lower value 0.0635 | S. cerevisiae deletion strains, locus YKL190W, strain CNB1, stronger effect = lower value 0.05 | S. cerevisiae deletion strains, locus YKR001C, strain vps1, stronger effect = lower value 0.0639 | S. cerevisiae deletion strains, locus YKR026C, strain gcn3, stronger effect = lower value 0.0659 | S. cerevisiae deletion strains, locus YKR091W, strain srl3, stronger effect = lower value 0.0594 | S. cerevisiae deletion strains, locus YLL001W, strain dnm1, stronger effect = lower value 0.0606 | S. cerevisiae deletion strains, locus YLL026W, stronger effect = lower value 0.0577 | S. cerevisiae deletion strains, locus YLL041C, strain sdh2, stronger effect = lower value 0.0581 | S. cerevisiae deletion strains, locus YLR027C, strain aat2, stronger effect = lower value 0.0557 | S. cerevisiae deletion strains, locus YLR039C, strain RIC1, stronger effect = lower value 0.0876 | S. cerevisiae deletion strains, locus YLR058C, strain SHM2, stronger effect = lower value 0.0571 | S. cerevisiae deletion strains, locus YLR102C, strain apc9, stronger effect = lower value 0.0596 | S. cerevisiae deletion strains, locus YLR113W, strain HOG1, stronger effect = lower value 0.113 | S. cerevisiae deletion strains, locus YLR221C, strain rsa3, stronger effect = lower value 0.0636 | S. cerevisiae deletion strains, locus YLR258W, strain gsy2, stronger effect = lower value 0.0577 | S. cerevisiae deletion strains, locus YLR262C, strain YPT6 (second series), stronger effect = lower value 0.0725 | S. cerevisiae deletion strains, locus YLR262C, strain YPT6, stronger effect = lower value 0.104 | S. cerevisiae deletion strains, locus YLR268W, strain sec22, stronger effect = lower value 0.0602 | S. cerevisiae deletion strains, locus YLR320W, strain mms22, stronger effect = lower value 0.0987 | S. cerevisiae deletion strains, locus YLR330W, strain CHS5, stronger effect = lower value 0.0561 | S. cerevisiae deletion strains, locus YLR342W, strain FKS1 (second series), stronger effect = lower value 0.0721 | S. cerevisiae deletion strains, locus YLR342W, strain FKS1, stronger effect = lower value 0.0635 | S. cerevisiae deletion strains, locus YLR357W, strain rsc2, stronger effect = lower value 0.127 | S. cerevisiae deletion strains, locus YLR370C, strain arc18, stronger effect = lower value 0.0632 | S. cerevisiae deletion strains, locus YLR371W, strain rom2, stronger effect = lower value 0.0612 | S. cerevisiae deletion strains, locus YLR384C, strain iki3, stronger effect = lower value 0.0589 | S. cerevisiae deletion strains, locus YLR418C, strain cdc73, stronger effect = lower value 0.0906 | S. cerevisiae deletion strains, locus YML016C, strain PPZ1, stronger effect = lower value 0.0539 | S. cerevisiae deletion strains, locus YML032C, strain rad52, stronger effect = lower value 0.0626 | S. cerevisiae deletion strains, locus YML120C, strain ndi1, stronger effect = lower value 0.0582 | S. cerevisiae deletion strains, locus YML124C, strain tub3, stronger effect = lower value 0.058 | S. cerevisiae deletion strains, locus YMR058W, strain fet3, stronger effect = lower value 0.0606 | S. cerevisiae deletion strains, locus YMR078C, strain ctf18, stronger effect = lower value 0.0695 | S. cerevisiae deletion strains, locus YMR125W, strain sto1, stronger effect = lower value 0.0772 | S. cerevisiae deletion strains, locus YMR129W, stronger effect = lower value 0.0584 | S. cerevisiae deletion strains, locus YMR205C, strain PFK2, stronger effect = lower value 0.0839 | S. cerevisiae deletion strains, locus YMR223W, strain ubp8, stronger effect = lower value 0.0589 | S. cerevisiae deletion strains, locus YMR231W, strain pep5, stronger effect = lower value 0.0657 | S. cerevisiae deletion strains, locus YMR263W, strain SAP30, stronger effect = lower value 0.0593 | S. cerevisiae deletion strains, locus YMR307W, strain GAS1, stronger effect = lower value 0.118 | S. cerevisiae deletion strains, locus YNL067W, strain RPL9B, stronger effect = lower value 0.051 | S. cerevisiae deletion strains, locus YNL071W, strain lat1, stronger effect = lower value 0.0619 | S. cerevisiae deletion strains, locus YNL128W, strain TEP1, stronger effect = lower value 0.0666 | S. cerevisiae deletion strains, locus YNL183C, strain NPR1, stronger effect = lower value -0.00134 | S. cerevisiae deletion strains, locus YNL209W, strain ssb2, stronger effect = lower value 0.0592 | S. cerevisiae deletion strains, locus YNL233W, strain BNI4, stronger effect = lower value 0.06 | S. cerevisiae deletion strains, locus YNL248C, strain rpa49, stronger effect = lower value 0.0743 | S. cerevisiae deletion strains, locus YNL250W, strain rad50, stronger effect = lower value 0.0631 | S. cerevisiae deletion strains, locus YNL271C, strain bni1, stronger effect = lower value 0.0667 | S. cerevisiae deletion strains, locus YNL298W, strain CLA4, stronger effect = lower value 0.0608 | S. cerevisiae deletion strains, locus YNL307C, strain MCK1, stronger effect = lower value 0.0671 | S. cerevisiae deletion strains, locus YNL322C, strain KRE1 (second series), stronger effect = lower value 0.0646 | S. cerevisiae deletion strains, locus YNL322C, strain KRE1, stronger effect = lower value 0.05 | S. cerevisiae deletion strains, locus YNR049C, strain mso1, stronger effect = lower value 0.058 | S. cerevisiae deletion strains, locus YNR052C, strain pop2, stronger effect = lower value 0.0629 | S. cerevisiae deletion strains, locus YOL006C, strain TOP1, stronger effect = lower value 0.124 | S. cerevisiae deletion strains, locus YOL012C, strain htz1 0.144 | S. cerevisiae deletion strains, locus YOL147C, strain pex11, stronger effect = lower value 0.058 | S. cerevisiae deletion strains, locus YOR001W, strain rrp6, stronger effect = lower value 0.0671 | S. cerevisiae deletion strains, locus YOR061W, strain CKA2, stronger effect = lower value 0.0521 | S. cerevisiae deletion strains, locus YOR069W, strain VPS5, stronger effect = lower value 0.0535 | S. cerevisiae deletion strains, locus YOR070C, strain gyp1, stronger effect = lower value 0.0584 | S. cerevisiae deletion strains, locus YOR080W, strain dia2, stronger effect = lower value 0.0635 | S. cerevisiae deletion strains, locus YOR083W, strain WHI5, stronger effect = lower value 0.0619 | S. cerevisiae deletion strains, locus YOR106W, strain vam3, stronger effect = lower value 0.0658 | S. cerevisiae deletion strains, locus YOR136W, strain idh2, stronger effect = lower value 0.0692 | S. cerevisiae deletion strains, locus YOR144C, strain elg1, stronger effect = lower value 0.0567 | S. cerevisiae deletion strains, locus YOR184W, strain ser1, stronger effect = lower value 0.0701 | S. cerevisiae deletion strains, locus YOR231W, strain MKK1, stronger effect = lower value 0.0983 | S. cerevisiae deletion strains, locus YOR265W, strain rbl2, stronger effect = lower value 0.0559 | S. cerevisiae deletion strains, locus YOR270C, strain vph1, stronger effect = lower value 0.0983 | S. cerevisiae deletion strains, locus YOR290C, strain snf2, stronger effect = lower value 0.0664 | S. cerevisiae deletion strains, locus YOR316C, strain cot1, stronger effect = lower value 0.0588 | S. cerevisiae deletion strains, locus YPL051W, strain arl3, stronger effect = lower value 0.0606 | S. cerevisiae deletion strains, locus YPL055C, strain LGE1, stronger effect = lower value 0.0672 | S. cerevisiae deletion strains, locus YPL078C, strain atp4, stronger effect = lower value 0.0617 | S. cerevisiae deletion strains, locus YPL106C, strain sse1, stronger effect = lower value 0.0996 | S. cerevisiae deletion strains, locus YPL240C, strain hsp82, stronger effect = lower value 0.0572 | S. cerevisiae deletion strains, locus YPL256C, strain CLN2, stronger effect = lower value 0.111 | S. cerevisiae deletion strains, locus YPR119W, strain clb2, stronger effect = lower value 0.0609 | S. cerevisiae deletion strains, locus YPR141C, strain kar3, stronger effect = lower value 0.0639 | S. cerevisiae deletion strains, locus YPR163C, strain tif3, stronger effect = lower value 0.0715 | S. cerevisiae deletion strains, locus YPR167C, strain met16, stronger effect = lower value 0.0622 | S. cerevisiae deletion strains, strain wtn01, stronger effect = lower value 0.0578 | S. cerevisiae strains, strain wild type, stronger effect = lower value 0.0505
